From PubChem BioAssay
ELG1 repair inh: ELG1-dependent DNA repair inhibition; HEK293T ELG1-luciferase reporter, luminescence, 16 h; DNA damage induced by 5-fluorouridine; Potency, µM (highest dose often 46.1 µM), hits mostly inhibitors; 330,000 compounds, 2.3% hits; AID 504467; also: nearly all actives have a fitted effect of over 55% in size
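Cells (2,000 per well) received 5-fluorouridine plus test compound or DMSO and were incubated 16 hr at 37 °C, 5% CO2. Luciferase activity was read by luminescence 30 min after ONE-Glo addition; signal suppression marked inhibition of damage-induced ELG1 function.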
NPC1 promoter act: activators of NPC1 promoter. 320,000 compounds, 2.4% hits. AID 485313. Potency, µM (titrated, usually from 9.22 µM), most hits filed as activators. Huh7 NPC1 promoter luciferase reporter, 24 h; also: nearly all actives have a fitted effect of over 60% in size
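Luminescence from an NPC1 promoter-driven luciferase reporter in stably transfected Huh7 cells was measured after 24 h compound treatment at 37 °C, followed by 10 min ambient incubation with luciferase detection reagent.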
FLuc modulator: inhibits or activates purified firefly luciferase, miR-21 counter-screen. P08659. purified FLuc, Km substrates, luminescence inhibition. Potency, µM (series often up to 57.5 µM), most hits filed as inhibitors. 360,000 compounds, 6.9% hits. AID 588342; also: nearly all actives have a fitted effect of over 55% in size
Target sequence (P08659 whole entry, looked up): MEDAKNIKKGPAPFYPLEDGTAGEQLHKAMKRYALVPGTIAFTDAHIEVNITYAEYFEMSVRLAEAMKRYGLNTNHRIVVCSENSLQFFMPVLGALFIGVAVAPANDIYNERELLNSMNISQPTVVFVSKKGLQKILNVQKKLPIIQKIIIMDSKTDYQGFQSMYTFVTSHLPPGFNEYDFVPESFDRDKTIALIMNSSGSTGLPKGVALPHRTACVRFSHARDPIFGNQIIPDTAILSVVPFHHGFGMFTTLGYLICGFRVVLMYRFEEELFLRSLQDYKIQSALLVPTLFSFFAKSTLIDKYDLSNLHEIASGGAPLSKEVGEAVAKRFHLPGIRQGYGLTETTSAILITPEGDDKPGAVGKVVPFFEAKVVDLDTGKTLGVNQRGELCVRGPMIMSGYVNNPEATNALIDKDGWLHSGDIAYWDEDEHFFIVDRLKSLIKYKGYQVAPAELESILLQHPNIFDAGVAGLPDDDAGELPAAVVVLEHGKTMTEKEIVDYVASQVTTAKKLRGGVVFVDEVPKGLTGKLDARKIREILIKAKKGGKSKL
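Purified P. pyralis luciferase (10nM final) with 10uM D-luciferin and 10uM ATP (Km levels) in 50mM Tris acetate pH 7.5, 10mM Mg acetate, 0.01% Tween-20, 0.05% BSA; qHTS 6-point titration, ~60 µM downward; luminescence read.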
SMN2 splice enh: increases expression of the SMN2 splice variant; 210,000 compounds, 2.8% hits; AID 1458; Potency, µM (highest dose often 46.1 µM), hits mostly activators; HEK293 SMN2-luciferase splicing reporter, luminescence, 30-36 h; also: nearly all actives have a fitted effect of over 55% in size
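HEK293 cells carry an SMN2 minigene-luciferase reporter in which exon 7 inclusion puts luciferase in frame. Cells were seeded at 2000 cells/well, attached for 10-12 hours, then exposed to compounds for 30-36 hours at 37C before ONE-Glo luminescence.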
ELG1 genotox: inducers of genotoxicity in HEK293T ELG1-luciferase cells | HEK293T ELG1-luciferase reporter, luminescence, 16 h | Potency, µM (doses to about 46 µM), hits mostly activators | 330,000 compounds, 1.3% hits | AID 504466; also: nearly all actives have a fitted effect of over 60% in size
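ELG1-luciferase HEK293T cells, 2,000/well; compound pinned in; 16 hr, 37 °C, 5% CO2; ONE-Glo, 30 min RT; luminescence on CCD imager.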
Rab9 promoter act: activators of Rab9 promoter | Potency, µM (doses to about 9.22 µM), actives largely listed as activators | 320,000 compounds, 2.8% hits | Huh7 Rab9 promoter-luciferase reporter, luminescence, 24 h; also: nearly all actives have a fitted effect of over 60% in size
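Stable Rab9-luc Huh7, 1500 cells/well, 2 h settle; cmpd in DMSO, 24 h, 37 °C/5% CO2; luciferase reagent 10 min RT; luminescence.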
Of the large screens only hits and unclear results are named; the others gave an inactive call. Compounds with a hit are over-represented: about 9.2% of the library has one in this group of screens. Calls follow the shape of the dose curve; as a rule, active = well fitted curve in the direction sought with a large enough effect; inconclusive = small, poorly fitted or top-dose-only effect, or another doubt; inactive = no such curve, though single readings can be large; an effect the other way counts as inactive or inconclusive.

O=c1c(-c2ccc(F)cc2)nc2cnc(N3CCOCC3)nc2n1C[C@H]1CCCO1	none (no result: ELG1 repair inh, NPC1 promoter act, FLuc modulator, ELG1 genotox, Rab9 promoter act)
CCn1nc(C)cc1C(=O)N1CCCC(N(C)CCc2ccc(OC)c(OC)c2)C1 (stereo not drawn)	ELG1 repair inh inconclusive (no result: SMN2 splice enh)
NC(=S)N/N=C/c1c(O)c(Br)cc2oc3c(c12)CCCC3	ELG1 repair inh 21µM (no result: SMN2 splice enh)
CN(C)c1nc(N)nc(-c2nc3ccccc3s2)n1	ELG1 repair inh inconclusive, FLuc modulator inconclusive, SMN2 splice enh 8.9µM, ELG1 genotox 3.3µM, Rab9 promoter act inconclusive
O=C(Nc1ccc(F)cc1)c1c(Cl)nc2ccccn12	ELG1 repair inh inconclusive, FLuc modulator inconclusive, SMN2 splice enh inconclusive, ELG1 genotox inconclusive
CCCNc1ccc(S(=O)(=O)N(CC)CC)cn1	SMN2 splice enh 5.6µM
CCCc1ccc(-c2cc(C(=O)NC3=NCCS3)c3ccccc3n2)cc1	ELG1 repair inh inconclusive, NPC1 promoter act 1.12µM, FLuc modulator 0.338µM, ELG1 genotox inconclusive, Rab9 promoter act 4.47µM (no result: SMN2 splice enh)
O=C(Nc1ccc(C(F)(F)F)cc1)c1ccc2nc[nH]c2c1	ELG1 repair inh inconclusive, FLuc modulator inconclusive
COc1ccc(-c2cc(=O)c3ccccc3[nH]2)cc1	FLuc modulator inconclusive
CNC(=O)Nc1ccccc1F	none
COc1ccc2c(-c3ccc(S(N)(=O)=O)cc3)c(-c3ccc(S(C)(=O)=O)cc3)sc2c1	ELG1 repair inh inconclusive (no result: NPC1 promoter act, FLuc modulator, SMN2 splice enh, Rab9 promoter act)
O=C(NC1CCCCC1)c1cc(-c2ccc(O)cc2)on1	ELG1 repair inh inconclusive, NPC1 promoter act 2.5µM, FLuc modulator inconclusive, ELG1 genotox inconclusive, Rab9 promoter act 3.2µM (no result: SMN2 splice enh)
COc1ccc(NC(=O)Nc2ccccc2F)cc1Cl	ELG1 repair inh inconclusive, NPC1 promoter act 1.8µM, FLuc modulator inconclusive, SMN2 splice enh 10µM, ELG1 genotox 5.2µM, Rab9 promoter act 1.4µM
c1cc2[nH]snc2c2nc(C3CC3)nc12	ELG1 repair inh 5.8µM, FLuc modulator inconclusive
COc1ccc(C(=O)O/N=C2\CCS(=O)(=O)c3sccc32)cc1	FLuc modulator 1.9µM (no result: SMN2 splice enh)
CCOc1ccc(N(CC(=O)NCc2ccccc2Cl)S(=O)(=O)c2c(C)noc2C)cc1	none (no result: SMN2 splice enh)
Cc1cc(C)cc(NC(=O)Nc2cccnc2)c1	FLuc modulator inconclusive (no result: SMN2 splice enh)
CCN(CC)CCN1C(=O)C(=O)/C(=C(/O)c2ccc(OC)cc2)C1c1cccs1 (stereo not drawn)	ELG1 repair inh inconclusive, FLuc modulator inconclusive
COc1ccc(NC(=O)CSc2nc3ccccc3c(=O)n2CCC(=O)NC2CCCCC2)c(OC)c1	none (no result: ELG1 repair inh, NPC1 promoter act, SMN2 splice enh, ELG1 genotox, Rab9 promoter act)
Cc1nc2ccc(CCO)cc2s1	none
Nc1nnc(-c2cc3ccccc3oc2=O)s1	ELG1 repair inh inconclusive, NPC1 promoter act inconclusive, FLuc modulator inconclusive, SMN2 splice enh 18µM, ELG1 genotox inconclusive, Rab9 promoter act 1.6µM
CCOC(=O)N1CCN(C(=O)c2cn(CC(C)C)c(=O)c3c2c2ccccc2n3C)CC1	ELG1 repair inh 18µM
COCCn1c(C)cc(C(=O)CN2C(=O)NC3(CCCCCCC3)C2=O)c1C	ELG1 repair inh inconclusive, NPC1 promoter act 3.16µM, FLuc modulator 15.1µM, SMN2 splice enh inconclusive, ELG1 genotox inconclusive, Rab9 promoter act 3.98µM
CC(C)Oc1ccc(C(=O)Nc2ccc(C(F)(F)F)n(C)c2=O)cc1	ELG1 repair inh inconclusive, FLuc modulator 19µM
O=C(Nc1nnc(S(=O)(=O)N2CCCc3ccccc32)s1)c1ccc(Cl)cc1	none (no result: ELG1 repair inh, NPC1 promoter act, SMN2 splice enh, ELG1 genotox, Rab9 promoter act)
CN1CCC2(CCN3CCc4c(oc5ccccc45)C3C2)N(C)C1=O (stereo not drawn)	none (no result: ELG1 repair inh, FLuc modulator, ELG1 genotox)
CC(C)C(=O)Nc1cccc(-c2cnc3ccccc3n2)c1	NPC1 promoter act inconclusive, FLuc modulator 15.1µM, ELG1 genotox inconclusive, Rab9 promoter act inconclusive
O=C(Nc1cc(C(=O)Nc2ccccc2C(=O)O)cc(C(=O)Nc2ccccc2C(=O)O)c1)c1ccccc1	none (no result: SMN2 splice enh)
CCOC(=O)c1cccc(C(=O)Nc2nc3ccc(OC)cc3s2)n1	ELG1 repair inh inconclusive, NPC1 promoter act 2.2µM, FLuc modulator 0.48µM, SMN2 splice enh 11µM, Rab9 promoter act 1.6µM
O=C(Oc1ccc(NC2=NS(=O)(=O)c3ccccc32)cc1)c1cccnc1	none
O=[N+]([O-])c1cccc(-c2cc3ccccc3[nH]2)c1	ELG1 repair inh inconclusive, NPC1 promoter act inconclusive, ELG1 genotox inconclusive (no result: SMN2 splice enh)
C/C(=N/OCC(=O)Nc1ccccc1)c1cccs1	ELG1 repair inh inconclusive, NPC1 promoter act inconclusive, FLuc modulator 9.5µM, ELG1 genotox inconclusive, Rab9 promoter act inconclusive
